Drawing on publication PMC7862700, “An all-to-all approach to the identification of sequence-specific readers for epigenetic DNA modifications on cytosine”, this text covers binding signal for 8 sequences.

Experiment in all cases: DAPPL (digital affinity profiling via proximity ligation, sequencing); 10 mM Tris-HCl pH 7.5, 50 mM NaCl, 1 mM DTT, 4% glycerol, room temperature, 30 min; GST-TFs on glutathione beads, 16-mer random dsDNA library, 0.1% formaldehyde crosslink after washing; high values mean tight binding
Assay [1] addresses T1, FEV (Homo sapiens, UniProt Q99581 1-238).
T1 sequence: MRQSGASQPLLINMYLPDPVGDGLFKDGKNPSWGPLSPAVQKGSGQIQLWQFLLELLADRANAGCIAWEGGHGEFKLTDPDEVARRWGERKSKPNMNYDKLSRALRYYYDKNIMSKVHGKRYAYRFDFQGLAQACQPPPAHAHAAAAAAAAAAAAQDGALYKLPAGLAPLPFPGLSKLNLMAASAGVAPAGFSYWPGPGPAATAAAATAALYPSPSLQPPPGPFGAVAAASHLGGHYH
The following applies: protein: recombinant; tags: N-terminal GST; dsDNA, one strand shown. In short, it runs like this:
(§1)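 Binding signal is each hexamer's read frequency for a factor divided by its frequency in the tag-only sample. The factors were GST-fused human transcription factors from yeast, captured on glutathione beads, DNA-barcoded and pooled with that sample. Pools were incubated with 200 nmole of a random double-stranded 16-mer DNA library in Tris/NaCl/DTT/glycerol buffer at room temperature for 30 min, then washed, crosslinked with 0.1% formaldehyde, proximity-ligated with BsaI/T4 ligase (1 h, 37 °C), PCR-amplified and sequenced on an Illumina NextSeq500.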

For assay [2], the target named is ETV5 (Homo sapiens, UniProt P41161 1-510). The following applies: protein: recombinant; tags: N-terminal GST; dsDNA, one strand shown. In short, it runs like this: as §1
In assay [3] the target is HSF1 (Homo sapiens, UniProt Q00613 1-529). The following applies: protein: recombinant; tags: N-terminal GST; chain copies: 3; dsDNA, one strand shown. In short, it runs like this:
as §1

Assay [4] deals with T2, SPIC (Homo sapiens, UniProt Q8N5J4 1-248).
T2 sequence: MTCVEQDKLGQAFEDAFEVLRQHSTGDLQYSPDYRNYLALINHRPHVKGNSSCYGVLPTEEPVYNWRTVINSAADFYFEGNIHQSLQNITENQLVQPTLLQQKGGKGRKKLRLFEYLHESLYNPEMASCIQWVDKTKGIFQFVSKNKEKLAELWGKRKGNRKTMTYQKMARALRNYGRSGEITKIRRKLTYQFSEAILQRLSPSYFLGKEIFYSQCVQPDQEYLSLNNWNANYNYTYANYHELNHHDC
The settings on record: protein: recombinant; tags: N-terminal GST; dsDNA, one strand shown. In short, it runs like this:
as §1

Assay [5] addresses ELF4 (Homo sapiens, UniProt Q99607 1-663). The following applies: protein: recombinant; tags: N-terminal GST; dsDNA, one strand shown. The method in brief:
as §1

The target of assay [6] is T3, ETV2 (Homo sapiens, UniProt O00321 1-342).
T3 sequence: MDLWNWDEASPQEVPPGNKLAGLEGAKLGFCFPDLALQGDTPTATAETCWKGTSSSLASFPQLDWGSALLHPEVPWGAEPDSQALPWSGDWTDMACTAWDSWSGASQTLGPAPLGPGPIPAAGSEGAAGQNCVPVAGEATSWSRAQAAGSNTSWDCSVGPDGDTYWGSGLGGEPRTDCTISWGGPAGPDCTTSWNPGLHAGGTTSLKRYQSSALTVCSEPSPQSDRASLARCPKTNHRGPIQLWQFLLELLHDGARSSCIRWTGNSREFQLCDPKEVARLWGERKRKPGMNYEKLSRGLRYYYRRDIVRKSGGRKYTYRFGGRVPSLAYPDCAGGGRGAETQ
The settings on record: protein: recombinant; tags: N-terminal GST; dsDNA, one strand shown. The method in brief: as §1

Assay [7] deals with CRX (Homo sapiens, UniProt O43186 1-299). The settings on record: protein: recombinant; tags: N-terminal GST; dsDNA, one strand shown. In short, it runs like this:
as §1

In assay [8] the target is ETV1 (Homo sapiens, UniProt P50549 1-477). The following applies: protein: recombinant; tags: N-terminal GST; dsDNA, one strand shown. In short, it runs like this: as §1
Assay [9] addresses T4, ELF3 (Homo sapiens, UniProt P78545 1-371).
T4 sequence: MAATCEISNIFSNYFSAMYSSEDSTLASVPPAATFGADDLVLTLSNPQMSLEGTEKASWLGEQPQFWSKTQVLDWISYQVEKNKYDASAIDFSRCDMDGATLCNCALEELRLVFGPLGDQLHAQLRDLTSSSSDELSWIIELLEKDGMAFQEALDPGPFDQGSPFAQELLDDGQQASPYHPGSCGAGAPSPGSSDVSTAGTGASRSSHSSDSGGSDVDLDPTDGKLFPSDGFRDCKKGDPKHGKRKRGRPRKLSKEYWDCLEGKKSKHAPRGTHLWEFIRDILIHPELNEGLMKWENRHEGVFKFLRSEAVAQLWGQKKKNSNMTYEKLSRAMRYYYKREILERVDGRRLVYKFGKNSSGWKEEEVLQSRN
The settings on record: protein: recombinant; tags: N-terminal GST; dsDNA, one strand shown. The method in brief: as §1

Assay [10] addresses T5, ELK4 (Homo sapiens, UniProt P28324-2 1-405).
T5 sequence: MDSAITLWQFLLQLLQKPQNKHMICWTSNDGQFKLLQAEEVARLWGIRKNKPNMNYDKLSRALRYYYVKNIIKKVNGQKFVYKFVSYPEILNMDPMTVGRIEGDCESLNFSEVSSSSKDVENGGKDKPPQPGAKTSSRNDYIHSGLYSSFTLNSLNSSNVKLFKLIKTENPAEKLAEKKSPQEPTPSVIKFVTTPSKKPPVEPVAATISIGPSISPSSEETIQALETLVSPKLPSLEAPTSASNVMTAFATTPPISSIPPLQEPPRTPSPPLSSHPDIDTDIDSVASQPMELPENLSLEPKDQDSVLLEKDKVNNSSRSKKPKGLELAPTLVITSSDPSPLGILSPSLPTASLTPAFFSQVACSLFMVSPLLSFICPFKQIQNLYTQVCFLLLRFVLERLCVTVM
The following applies: protein: recombinant; tags: N-terminal GST; dsDNA, one strand shown. In short, it runs like this: as §1

Sequence of ETV1 (P50549 whole entry): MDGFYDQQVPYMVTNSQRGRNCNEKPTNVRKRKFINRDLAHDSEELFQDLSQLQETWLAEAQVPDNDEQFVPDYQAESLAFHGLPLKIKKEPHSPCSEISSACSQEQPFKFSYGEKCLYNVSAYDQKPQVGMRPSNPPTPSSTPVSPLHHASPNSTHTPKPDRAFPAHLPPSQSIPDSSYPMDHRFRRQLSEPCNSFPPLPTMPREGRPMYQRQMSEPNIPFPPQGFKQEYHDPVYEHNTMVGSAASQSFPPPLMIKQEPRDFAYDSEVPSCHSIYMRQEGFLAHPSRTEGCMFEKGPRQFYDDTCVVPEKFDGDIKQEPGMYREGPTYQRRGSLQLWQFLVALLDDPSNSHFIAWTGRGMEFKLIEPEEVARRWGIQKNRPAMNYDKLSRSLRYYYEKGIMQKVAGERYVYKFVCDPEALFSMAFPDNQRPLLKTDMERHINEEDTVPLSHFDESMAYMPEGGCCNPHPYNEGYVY
Sequence of ELF4 (Q99607 whole entry): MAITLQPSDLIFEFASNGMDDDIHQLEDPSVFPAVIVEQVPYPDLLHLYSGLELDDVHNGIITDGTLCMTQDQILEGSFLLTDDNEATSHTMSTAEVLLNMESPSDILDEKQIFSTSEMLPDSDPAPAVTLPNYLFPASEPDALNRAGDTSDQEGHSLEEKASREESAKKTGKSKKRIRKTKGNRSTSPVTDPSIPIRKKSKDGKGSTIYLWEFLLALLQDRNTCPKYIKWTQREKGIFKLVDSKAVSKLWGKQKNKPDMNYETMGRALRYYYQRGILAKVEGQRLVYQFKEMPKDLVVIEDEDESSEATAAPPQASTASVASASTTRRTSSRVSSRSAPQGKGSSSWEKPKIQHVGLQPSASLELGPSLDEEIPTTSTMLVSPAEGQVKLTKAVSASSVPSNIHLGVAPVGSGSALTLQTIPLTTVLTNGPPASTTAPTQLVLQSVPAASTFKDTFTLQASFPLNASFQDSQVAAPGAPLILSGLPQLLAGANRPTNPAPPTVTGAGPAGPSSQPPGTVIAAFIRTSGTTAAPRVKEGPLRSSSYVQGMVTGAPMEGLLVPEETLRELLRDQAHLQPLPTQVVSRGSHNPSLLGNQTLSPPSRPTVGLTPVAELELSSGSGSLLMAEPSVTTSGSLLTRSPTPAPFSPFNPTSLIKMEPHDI
Sequence of CRX (O43186 whole entry): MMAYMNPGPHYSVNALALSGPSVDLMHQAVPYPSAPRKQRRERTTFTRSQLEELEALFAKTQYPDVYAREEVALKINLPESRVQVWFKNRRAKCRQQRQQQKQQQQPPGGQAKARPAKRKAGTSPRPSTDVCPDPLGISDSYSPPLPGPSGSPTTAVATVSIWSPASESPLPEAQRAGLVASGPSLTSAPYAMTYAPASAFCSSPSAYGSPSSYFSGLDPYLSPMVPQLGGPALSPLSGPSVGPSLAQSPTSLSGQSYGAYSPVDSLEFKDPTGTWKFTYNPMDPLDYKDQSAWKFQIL
Sequence of HSF1 (Q00613 whole entry): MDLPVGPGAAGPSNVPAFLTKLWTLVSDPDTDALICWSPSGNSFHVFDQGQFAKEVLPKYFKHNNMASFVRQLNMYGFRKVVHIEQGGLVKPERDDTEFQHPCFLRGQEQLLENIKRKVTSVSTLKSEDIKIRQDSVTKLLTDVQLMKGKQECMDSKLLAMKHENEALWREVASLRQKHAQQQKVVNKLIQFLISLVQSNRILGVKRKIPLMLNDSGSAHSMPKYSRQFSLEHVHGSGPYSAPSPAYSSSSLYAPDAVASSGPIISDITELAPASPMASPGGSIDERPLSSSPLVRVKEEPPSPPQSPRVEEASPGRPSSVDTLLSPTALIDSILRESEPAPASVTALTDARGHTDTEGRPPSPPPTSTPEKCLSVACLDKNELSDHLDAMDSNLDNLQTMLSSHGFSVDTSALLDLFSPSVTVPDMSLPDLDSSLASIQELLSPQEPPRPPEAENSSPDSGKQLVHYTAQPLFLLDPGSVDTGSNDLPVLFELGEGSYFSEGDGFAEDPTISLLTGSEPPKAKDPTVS
Sequence of ETV5 (P41161 whole entry): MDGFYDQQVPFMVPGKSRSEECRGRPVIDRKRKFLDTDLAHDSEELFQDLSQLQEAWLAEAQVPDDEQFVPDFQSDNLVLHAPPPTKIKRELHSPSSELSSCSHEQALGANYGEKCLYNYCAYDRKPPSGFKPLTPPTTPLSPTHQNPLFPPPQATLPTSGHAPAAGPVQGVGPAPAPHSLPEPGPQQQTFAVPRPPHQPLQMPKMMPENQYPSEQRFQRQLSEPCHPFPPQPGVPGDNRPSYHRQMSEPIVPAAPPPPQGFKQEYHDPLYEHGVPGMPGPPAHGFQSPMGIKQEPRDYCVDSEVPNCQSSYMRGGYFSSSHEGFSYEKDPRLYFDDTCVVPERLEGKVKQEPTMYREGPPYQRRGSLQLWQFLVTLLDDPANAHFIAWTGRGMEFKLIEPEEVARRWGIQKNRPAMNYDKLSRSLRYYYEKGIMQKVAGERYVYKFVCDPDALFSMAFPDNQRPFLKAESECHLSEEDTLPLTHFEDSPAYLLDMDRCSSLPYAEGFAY

Turning to TAGCAG, the binding signal was 1.03 fold enrichment (6-mer frequency, TF over GST control) in [1]; 1.04 fold enrichment (6-mer frequency, TF over GST control) in assay [2]; 1.12 fold enrichment (6-mer frequency, TF over GST control) in assay [3]; 1.04 fold enrichment (6-mer frequency, TF over GST control) in assay [4]; 1.05 fold enrichment (6-mer frequency, TF over GST control) in assay [5]; 1.06 fold enrichment (6-mer frequency, TF over GST control) in assay [6]. Further, the binding signal in assay [7] was 1.23 fold enrichment (6-mer frequency, TF over GST control); in [8], 1.02 fold enrichment (6-mer frequency, TF over GST control).

Consider TAGTCT, for which the binding signal in [2] is 1.01 fold enrichment (6-mer frequency, TF over GST control); in assay [3], 1.4 fold enrichment (6-mer frequency, TF over GST control); in assay [4], 1.05 fold enrichment (6-mer frequency, TF over GST control); in [5], 1.03 fold enrichment (6-mer frequency, TF over GST control); in assay [9], 1.14 fold enrichment (6-mer frequency, TF over GST control); in [7], 1.4 fold enrichment (6-mer frequency, TF over GST control). Besides, in assay [8], the binding signal was 1.01 fold enrichment (6-mer frequency, TF over GST control).

Take AGATGA: the binding signal in assay [1] is 1.01 fold enrichment (6-mer frequency, TF over GST control); in assay [2] it was 1.11 fold enrichment (6-mer frequency, TF over GST control); in [3], 1.24 fold enrichment (6-mer frequency, TF over GST control); in assay [4], 1.14 fold enrichment (6-mer frequency, TF over GST control); in [5] it was 1.12 fold enrichment (6-mer frequency, TF over GST control); in assay [6], 1.17 fold enrichment (6-mer frequency, TF over GST control). Also, the binding signal in assay [7] is 1.21 fold enrichment (6-mer frequency, TF over GST control); in [8] it was 1.1 fold enrichment (6-mer frequency, TF over GST control).

For GGAACA, the binding signal in [1] is 1.01 fold enrichment (6-mer frequency, TF over GST control); in assay [2], 1.16 fold enrichment (6-mer frequency, TF over GST control); in assay [3], 1.32 fold enrichment (6-mer frequency, TF over GST control); in assay [4], 1.1 fold enrichment (6-mer frequency, TF over GST control); in assay [5] it was 1 fold enrichment (6-mer frequency, TF over GST control); in [6], 1.11 fold enrichment (6-mer frequency, TF over GST control). In addition, the binding signal was 1.09 fold enrichment (6-mer frequency, TF over GST control) in assay [9] and 1.08 fold enrichment (6-mer frequency, TF over GST control) in [8].

Take AAACGA: the binding signal in assay [1] is 1.09 fold enrichment (6-mer frequency, TF over GST control); in assay [2], 1.1 fold enrichment (6-mer frequency, TF over GST control); in [3], 1.09 fold enrichment (6-mer frequency, TF over GST control); in assay [4], 1.02 fold enrichment (6-mer frequency, TF over GST control); in assay [5], 1.08 fold enrichment (6-mer frequency, TF over GST control); in [6], 1.1 fold enrichment (6-mer frequency, TF over GST control). Further, the binding signal in assay [9] was 1.11 fold enrichment (6-mer frequency, TF over GST control); in assay [8], 1.03 fold enrichment (6-mer frequency, TF over GST control).

In the case of TCTAGG, the binding signal in assay [2] was 1.05 fold enrichment (6-mer frequency, TF over GST control); in [3], 1.7 fold enrichment (6-mer frequency, TF over GST control); in [4], 1.24 fold enrichment (6-mer frequency, TF over GST control); in assay [5] it was 1.13 fold enrichment (6-mer frequency, TF over GST control); in assay [6] it was 1.11 fold enrichment (6-mer frequency, TF over GST control); in assay [9], 1.07 fold enrichment (6-mer frequency, TF over GST control). Also, the binding signal in assay [7] was 1.27 fold enrichment (6-mer frequency, TF over GST control).

On to AAGGCT, for which the binding signal is 1.05 fold enrichment (6-mer frequency, TF over GST control) in [1]; 1.01 fold enrichment (6-mer frequency, TF over GST control) in assay [2]; 1.1 fold enrichment (6-mer frequency, TF over GST control) in assay [3]; 1.06 fold enrichment (6-mer frequency, TF over GST control) in assay [4]; 1 fold enrichment (6-mer frequency, TF over GST control) in assay [10]; 1.15 fold enrichment (6-mer frequency, TF over GST control) in [6]. For the same sequence, the binding signal in assay [9] is 1.02 fold enrichment (6-mer frequency, TF over GST control); in [7] it was 1.43 fold enrichment (6-mer frequency, TF over GST control).

With TAACGG, the binding signal in [1] is 1.1 fold enrichment (6-mer frequency, TF over GST control); in assay [2] it was 1.09 fold enrichment (6-mer frequency, TF over GST control); in assay [3], 1.03 fold enrichment (6-mer frequency, TF over GST control); in assay [4], 1.07 fold enrichment (6-mer frequency, TF over GST control); in [10] it was 1.02 fold enrichment (6-mer frequency, TF over GST control); in [6] it was 1.11 fold enrichment (6-mer frequency, TF over GST control). The binding signal was 1.21 fold enrichment (6-mer frequency, TF over GST control) in assay [7] and 1.04 fold enrichment (6-mer frequency, TF over GST control) in [8].
